# Reference: PubChem BioAssay AID504361 (National Center for Advancing Translational Sciences (NCATS), 2011)
# Results filed as inconclusive are left out. Active and inactive are the calls of the source. Calls follow the shape of the dose curve; as a rule, active = well fitted curve in the direction sought with a large enough effect; inconclusive = small, poorly fitted or top-dose-only effect, or effect the other way, or another doubt; inactive = no such curve, though single readings can be large or run the other way.
# Test: qHTS Assay for Identifying a Potential Treatment of Ataxia-Telangiectasia: Secondary assay (no NCS) SAR for Probe
# Settings: F2112 A-T fibroblasts, pKAP1 AlphaLISA; series mostly up to 76.9 µM
# Text: NIH Chemical Genomics Center [NCGC] NIH Molecular Libraries Probe Centers Network [MLPCN] MLPCN Grant: MH089030-01 Assay Submitter (PI): Wei Zheng and Yosef Shiloh Ataxia-telangiectasia (A-T) is a devastating and progressive disease for which, there is no cure. Although A-T is a multisystem disease, it is stereotyped characterized by its neurological symptoms such as truncal ataxia, due to cerebellar cortical degeneration of the Purkinje and granule cells. Other symptoms of A-T are telangiectasias (dilated blood vessels), primary immunodeficiency, marked sensitivity to ionizing radiation (IR), chromosomal instability and predisposition to cancer. The underlying genetic cause of A-T is null mutations in the ATM (A-T mutated) gene. ATM is a nuclear serine/threonine kinase that functions as a master regulator of the cellular responses to double strand breaks (DSBs) in the DNA. Upon activation by DSBs, ATM phosphorylates a plethora of downstream targets, including KAP-1 on Ser82452. […] To screen for small molecules that will compensate for the loss of ATM in cells derived from A-T patients, we monitored KAP-1 phosphorylation as a readout for ATM-like activity using an AlphaLISA assay. […]
# qHTS Assay Protocol: Step,Parameter,Value,Description 1. […] Readout, EnVision, EnVision plate reader. […] EnVision protocol for 1536-well AlphaScreen read (30ms excitation, 100ms read), about 10 min/plate.
compound,measurement,value
CC(=O)c1c(O)c(C)c(O)c(Cc2c(O)c3c(c(C(=O)/C=C/c4ccccc4)c2O)OC(C)(C)C=C3)c1O,outcome,inactive
